Data on 28 molecules can be found in PubChem BioAssay (NCATS).

One assay relates to HeLa. As to the kind of experiment: Primary qHTS to identify gynecologic anti-cancer compounds using libraries of approved drugs and bioactive compounds (AID 1345084). Further: nearly all actives have a fitted effect of over 55% in size. The note with it: Gynecologic cancer cell panel viability, ATPlite luminescence, 48 h; series mostly up to 57.5 µM. In a few lines: (§1)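 Five-concentration response, 48 h; readout is ATP-driven luciferase luminescence.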
Background: qHTS replaces the single test concentration by a dilution series.

Another assay concerns Hek293T. The assay is described as above. The note with it: Gynecologic cancer cell panel viability, ATPlite luminescence, 48 h, control line for the selectivity index; series mostly up to 57.5 µM. In a few lines: as §1
In general terms: ATP-based viability assays read luminescence as a measure of living cells.

The test system of another assay is OV90. The description is as above. Conditions: Gynecologic cancer cell panel viability, ATPlite luminescence, 48 h; series mostly up to 57.5 µM. The method in brief: as §1
Another assay concerns PA-1. Described as above. The note with it: Gynecologic cancer cell panel viability, ATPlite luminescence, 48 h; series mostly up to 57.5 µM. In a few lines: as §1
Another assay deals with SKOV3. The assay is described as above. Conditions: Gynecologic cancer cell panel viability, ATPlite luminescence, 48 h; series mostly up to 57.5 µM. In a few lines:
as §1

The test system of a further assay is Tov-21-G. Described as above. Conditions: Gynecologic cancer cell panel viability, ATPlite luminescence, 48 h; series mostly up to 57.5 µM. The method in brief:
as §1

For a further assay, the system named is Es-2. The assay is described as above. The note with it: Gynecologic cancer cell panel viability, ATPlite luminescence, 48 h; series mostly up to 57.5 µM. In a few lines:
as §1

The next assay has as its system CASKI. The assay is described as above. The note with it: Gynecologic cancer cell panel viability, ATPlite luminescence, 48 h; series mostly up to 57.5 µM. The method in brief: as §1
For a further assay, the system named is JEG-3. Described as above. Conditions: Gynecologic cancer cell panel viability, ATPlite luminescence, 48 h; series mostly up to 57.5 µM. The method in brief:
as §1

The next assay has as its system Tov112D. The description is as above. The note with it: Gynecologic cancer cell panel viability, ATPlite luminescence, 48 h; series mostly up to 57.5 µM. In a few lines:
as §1

Assay [1] can be described thus: Drug repurposing screens with cells derived from glioblastoma tumor samples (AID 1345199). Further: nearly all actives have a fitted effect of over 40% in size. Conditions: GBM patient neurospheres viability, ATP luminescence, 48 h. The method in brief: (§2)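 Four patient lines of CD133+ GBM neurospheres were screened at several concentrations; hits were retested in those lines plus three slower-growing GBM lines, using 48-hour treatment and ATP-based viability.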

For another assay, the system named is astro. The assay is described as above. Conditions: viability, ATP luminescence, 48 h; series mostly up to 45.9 µM. The method in brief:
as §2

A short description of assay [2]: qHTS assay to identify inhibitors of the type 1 interferon - major histocompatibility complex class I in skeletal muscle: Counter screen cell viability and HiBit confirmation (AID 1347412). On all read-outs here: nearly all actives have a fitted effect of over 60% in size. Conditions: iHSKM muscle cells + IFN-b, HiBiT or CellTiter-Glo, 24 h; for Potency: HiBiT. In a few lines: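 After 24 h with human IFN-beta (4 ng/ml) and compound titrations (top 46 uM final, 1:3, 12 points), HLA-B HiBit myoblasts were lysed for either Nano-Glo HiBiT luminescence or CellTiter Glo viability on paired plates.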

The structures appear in SMILES notation. Records with an inconclusive call do not appear. Values without a mark were called inactive. Active and inactive are the calls of the source. The call rests on the fitted dose curve; in most records, active means well fitted curve in the direction sought with a large enough effect; inconclusive means small, poorly fitted or top-dose-only effect, or another doubt; inactive means no such curve, though single readings can be large; an effect the other way counts as inactive or inconclusive.
On the % scale 0 is the no-effect control and ±100 the full control effect; potency means the concentration at half of the fitted maximal effect.

Take `C=C1C(=O)O[C@@H]2C(OC(=O)/C(C)=C\C)/C(C)=C\C(=O)/C=C(\C)C[C@H](O)[C@@H]12` (some centres undefined): the Potency entry in the assay on HeLa, in the assay with OV90 and in the assay on SKOV3 was “inactive” throughout. Further, the Potency in the assay with Hek293T is 11.2 µM (active); in the assay on PA-1, 10 µM (active); in the assay on Tov-21-G, 10 µM (active).

On to `C=C[C@@]1(C)C=C2C(=O)C(O)=C3[C@](C)(C(=O)O)CC[C@@H]4C[C@]34[C@]2(O)C(=O)C1`, for which the Potency is 10 µM (active) in the assay on Es-2, 11.2 µM (active) in the assay with Hek293T, 11.2 µM (active) in the assay with PA-1 and 11.2 µM (active) in the assay on Tov-21-G. In addition, the Potency entry in the assay on HeLa was “inactive”.

For the molecule `CCN(Cc1cc(Nc2nc(C)cn3c(-c4cn[nH]c4)cnc23)sn1)C(C)(C)CO`, the Potency with Es-2 is 3.16 µM (active); with Hek293T it was 3.55 µM (active); in the assay on Tov-21-G, 0.355 µM (active).

In the case of `Clc1ccc(Nc2nc3ccccc3c3nc(C4CCCCC4)[nH]c23)cc1Cl`, the Potency result in the assay on CASKI, in the assay on JEG-3, with SKOV3, with Tov-21-G and in the assay on Tov112D was “inactive” each time.

With `C=C1C(=O)OC2/C=C(\COC(C)=O)CC/C=C(\C=O)CC(OC(=O)C(C)CC)C12` (centres undefined), the Potency entry in the assay on CASKI, in the assay with HeLa and in the assay on OV90 was “inactive” each time. In addition, the Potency with PA-1 is 11.2 µM (active).

Consider `C=C(C)[C@@H]1CC=C(COC(=O)NC(=O)c2ncn3c(=O)n(C)nnc23)CC1`, for which the Potency with Es-2 is 20 µM (active); with HeLa, 31.6 µM (active); in the assay on Hek293T it was 25.1 µM (active).

For `CN[C@H]1CC[C@@H](c2ccc(Cl)c(Cl)c2)c2ccccc21`, the Potency is 28.2 µM (active) with CASKI; 28.2 µM (active) in the assay with SKOV3; 2.24 µM (active) in assay [1] (tumour line A); 17.8 µM (active) in [1] (tumour line B); 6.31 µM (active) in [1] (tumour line D); 20 µM (active) in the assay with astro. The activity, negative = cell killing in [1] (at 46.1 µM (top of the series), tumour line C) is 17.5%.

As for `c1ccc(-c2cnn3cc(-c4ccc(OCCN5CCOCC5)cc4)cnc23)cc1`, the Potency result with CASKI, with HeLa, in the assay with JEG-3 and with Tov-21-G was “inactive” each time. Moreover, the Potency with SKOV3 is 15.8 µM (active).

For `Cc1nc2ccc(-n3ncc(C(=O)c4cc5ccccc5[nH]4)c3N)cc2[nH]1`, the Potency with HeLa is 28.2 µM (active); with Hek293T, 14.1 µM (active); in the assay with OV90, 14.1 µM (active); in the assay with Tov-21-G it was 28.2 µM (active).

`O=C(Nc1ccccc1Cl)c1cnc2ccc(C3CCNCC3)cn12`: the Potency result in the assay on HeLa, in the assay with Hek293T and in the assay on Tov112D was “inactive” each time. For the same molecule, the Potency with OV90 is 7.94 µM (active); with PA-1, 0.891 µM (active); in the assay on Tov-21-G, 1.58 µM (active).

As to `CN(C)CCCn1cc(C2=C(c3c[nH]c4ccccc34)C(=O)NC2=O)c2ccccc21`, the Potency was 28.2 µM (active) in the assay with Es-2 and 22.4 µM (active) in the assay with Hek293T. The Potency result in the assay with JEG-3 is “inactive”.

`CN1CCN(Cc2ccc(NC(=O)Cc3ccc(Oc4cc(NC(=O)C5CC5)ncn4)cc3)cc2C(F)(F)F)CC1`: the Potency with Es-2 was 7.94 µM (active); in the assay with HeLa, 7.08 µM (active); with OV90, 4.47 µM (active); in the assay on PA-1 it was 5.62 µM (active); in the assay with Tov-21-G it was 6.31 µM (active); in the assay with Tov112D it was 5.62 µM (active).

In the case of `C=C1C(=O)OC2/C=C(/C)C3=CC(=O)C(C)(CC(OC(=O)/C(C)=C/COC(C)=O)C12)O3` (centres undefined), the Potency with Es-2 is 7.08 µM (active); in the assay on Tov-21-G, 11.2 µM (active). In addition, the Potency result in the assay with HeLa and in the assay on OV90 was “inactive” each time.

For `CCC(C)(OC(C)=O)C(=O)O[C@H]1[C@H](OC(C)=O)[C@]2(CO)[C@H](O)[C@H](O)[C@]3(C)C(=CCC4[C@@]5(C)CC[C@H](O[C@@H]6O[C@H](C(=O)O)[C@@H](O)[C@H](O[C@@H]7OC[C@H](O)[C@H](O[C@@H]8OC[C@H](O)[C@H](O)[C@H]8O)[C@H]7O)[C@H]6O[C@@H]6O[C@H](CO)[C@@H](O)[C@H](O)[C@H]6O)C(C)(C)C5CC[C@]43C)[C@@H]2CC1(C)C` (some centres undefined), the activity change, negative = cytotoxicity in the assay with Es-2 was -8.22% [at 6.55 µM]; in the assay with HeLa it was -8.59% [at 6.55 µM]; in the assay on Hek293T it was -17.4% [at 6.55 µM]; with JEG-3, -1.81% [at 6.55 µM]; in the assay on PA-1 it was -11.2% [at 6.55 µM]; in the assay with SKOV3, -31.7% [at 6.55 µM]. Also, the activity change, negative = cytotoxicity in the assay with Tov-21-G was -3.66% [at 6.55 µM]; in the assay with Tov112D it was -10.5% [at 6.55 µM].

As for `Cc1ccc(NC(=O)C(C)C)cc1C1CCN(Cc2ccc(Oc3ccc(F)c(F)c3)cc2)CC1`, the Potency entry with CASKI, in the assay on HeLa, with JEG-3 and in the assay with Tov112D was “inactive” throughout.

As to `Cc1ccc(C(=O)Nc2ccc(CN3CCN(C)CC3)c(C(F)(F)F)c2)cc1C#Cc1cnc2[nH]ncc2c1`, the values for the Potency (in the assay with OV90; in assay [2]) were 3.16 µM (active) and 0.394 µM (active), respectively.

As to `COC(=O)C1=CO[C@@H](O[C@@H]2O[C@H](CO)[C@@H](O)[C@H](O)[C@H]2O)[C@H]2[C@@H]1C=C[C@]21C=C([C@H](C)OC(=O)/C=C/c2ccc(O)cc2)C(=O)O1`, the Potency result in the assay with OV90 was “inactive”. In addition, the Potency is 12.6 µM (active) with PA-1 and 8.91 µM (active) in the assay on SKOV3.

Take `CC(O)(C(=O)O)C1CCC2(C)C1CCC1(C)C2CCC2C3(C)CCC(O)C(C)(COC4OC(CO)C(O)C(O)C4O)C3CCC21C` (centres undefined): the Potency in the assay on Hek293T is 10 µM (active); in the assay with Tov112D, 8.91 µM (active).

Consider `O=C(Nc1ccc(C(O)(C(F)(F)F)C(F)(F)F)cc1)c1ccc(C(F)(F)F)cc1`, for which the Potency entry with JEG-3 is “inactive”.

As to `C=C1[C@@H](OC(C)=O)CC[C@@]2(C)[C@@H](OC(C)=O)[C@H](OC(C)=O)C3=C(C)C[C@H](OC(=O)C(C)CC)[C@@H]([C@@H](OC(C)=O)[C@H]12)C3(C)C` (some centres undefined), in the assay on OV90, the Potency entry is “inactive”.

Consider `CCN1CCN(Cc2ccc(NC(=O)c3ccc(C)c(Oc4ncnc5[nH]c(C)cc45)c3)cc2C(F)(F)F)CC1`, for which the Potency in the assay with PA-1 is 31.6 µM (active); in the assay on Tov-21-G, 11.2 µM (active).

Take `CN1CCN(c2ccc(OC(F)(F)F)c(Nc3ncc4c(n3)-c3c(c(C(N)=O)nn3CCO)CC4)c2)CC1`: the Potency in the assay with HeLa is 0.224 µM (active); in the assay on PA-1, 0.282 µM (active); in the assay on Tov112D, 0.316 µM (active). Further, in the assay with OV90, the Potency entry is “inactive”.

With `C=CC(=O)N1CCC[C@@H](n2nc(-c3cccc(C(=O)Nc4ccc(C(C)C)c(C)c4)c3)c3c(N)ncnc32)C1`, the Potency entry in the assay on Hek293T, in the assay on JEG-3 and with PA-1 was “inactive” each time. Also, the Potency in the assay with Tov-21-G is 14.1 µM (active).

As for `Cc1cc2ncc(C(=O)NCC(C)(C)NCC(=O)N3CCC[C@H]3C#N)cn2n1`, the Potency entry in the assay with OV90 was “inactive”.

Regarding `CC1(C)CC[C@]23CO[C@@]4(CCC5[C@@]6(C)CC[C@H](O[C@@H]7OC[C@H](O[C@@H]8O[C@H](CO)[C@@H](O)[C@H](O)[C@H]8O[C@@H]8OC[C@@H](O)[C@H](O)[C@H]8O)[C@H](O)[C@H]7O[C@@H]7O[C@H](CO)[C@@H](O)[C@H](O)[C@H]7O)[C@@](C)(CO)C6CC[C@@]5(C)[C@]4(C)C[C@H]2O)[C@@H]3C1` (some centres undefined), the activity change, negative = cytotoxicity with HeLa is -0.159% [at 11.6 µM]; with PA-1 it was -25.5% [at 11.6 µM].

With `O=C1Nc2nc(-c3c(O)cccc3OCC3CC3)cc([C@@H]3CCCNC3)c2CO1`, the Potency result in the assay with HeLa and in the assay on JEG-3 was “inactive” throughout. Besides, the Potency with Tov-21-G was 14.1 µM (active); in the assay with Tov112D it was 22.4 µM (active); in [2] it was 7.01 µM (active). In [2] (Viability, at 45.9 µM (top of the series)), the activity change, negative = inhibition is -25%.

Turning to `O=C(Nc1ccc(N2C(=O)[C@@H]3[C@H](C2=O)[C@@H]2C=C[C@H]3C2)c(Cl)c1)c1ccccn1`, the Potency entry in the assay on HeLa and in the assay with Tov112D was “inactive” throughout.

In the case of `CC(C)=CCCC1(C)/C=C/C(OC(=O)C=C(C)C)C(C)(O)/C=C/C(=O)/C(CO)=C\C1` (centres undefined), the Potency in the assay with Hek293T is 8.91 µM (active).
